Assay results as given in PubChem BioAssay.
Active and inactive are the calls of the source.

What was measured:
[1] = small molecules captured by biotinylated probe aFSTL3 – biochemical, small-molecule microarray, fluorescence 635/667, stem cell growth factor project, primary screen (AID 1064); conditions: higher = more signal;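 note: measures binding of the biotinylated anti-FSTL3 antibody to printed compounds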
[2] = binders from COS7 lysate, DM2A8 probe, primary screen, torsin A project, cell lysate, small-molecule microarray, fluorescence 635/667 (AID 1065); conditions: higher = more signal, COS7 lysate expressing mutant human TOR1A
[3] = small molecules captured by biotinylated probe aFGF2 – biochemical, small-molecule microarray, fluorescence 635/667, stem cell growth factor project, primary screen (AID 1067); conditions: higher = more signal;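 note: measures binding of biotinylated aFGF2 protein to printed compounds on slides; z-score merges feature fluorescence and signal-to-noise across triplicate slides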
[4] = small molecules captured by biotinylated probe aFGF10 – biochemical, small-molecule microarray, fluorescence 635/667, stem cell growth factor project, primary screen (AID 1071); conditions: higher = more signal;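 note: score merges 667 nm spot intensity and signal to noise from triplicate slides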
[5] = biological target: Neurogenic locus notch homolog protein 2 (Homo sapiens) (UniProt Q04721); assay: small molecules binding Notch2 protein – biochemical, small-molecule microarray, 635 nm fluorescence, stem cell growth factors, primary screen (AID 1073); conditions: higher = more signal
[6] = biological target: Pro-neuregulin-1, membrane-bound isoform (Homo sapiens) (UniProt Q02297); assay: small molecules binding neuregulin-1 protein – biochemical, small-molecule microarray, fluorescence 635/667, psychiatric disease protein project, primary screen (AID 1075); conditions: NRG1 binding, 635 nm fluorescence, higher = more signal;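 note: score combines 667 nm spot fluorescence with signal to noise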
[7] = system: Neuregulin-1 EGF-like domain; assay: small molecules binding NRG1 EGF domain – biochemical, small-molecule microarray, 635 nm fluorescence, primary screen (AID 1081); conditions: higher = more signal;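 note: binding of the protein to compounds printed on small-molecule microarray slides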
[8] = FRG1 expression reporter modulators in myotubes – cell-based, C2C12 myotubes, firefly/Renilla luciferase, luminescence, FRG1 inhibition for FSHD, primary screen (AID 1084); conditions: FRG1 promoter luciferase, higher = more signal, called active from +8 up or from −8 down
[9] = small molecules captured by biotinylated probe aFST – biochemical, small-molecule microarray, fluorescence 635/667, stem cell growth factor project, primary screen (AID 1086); conditions: higher = more signal;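 note: score merges 667 nm fluorescence with signal-to-noise of each printed compound spot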
[10] = binders of probe aHhip on microarray, primary screen, stem cell growth factor project, biochemical, small-molecule microarray, fluorescence 635/667 (AID 1087); conditions: higher = more signal;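 note: score merges spot fluorescence at 667nm with spot signal to noise ratio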

Chain of Neurogenic locus notch homolog protein 2 (Homo sapiens) (Q04721 whole entry, looked up, canonical isoform): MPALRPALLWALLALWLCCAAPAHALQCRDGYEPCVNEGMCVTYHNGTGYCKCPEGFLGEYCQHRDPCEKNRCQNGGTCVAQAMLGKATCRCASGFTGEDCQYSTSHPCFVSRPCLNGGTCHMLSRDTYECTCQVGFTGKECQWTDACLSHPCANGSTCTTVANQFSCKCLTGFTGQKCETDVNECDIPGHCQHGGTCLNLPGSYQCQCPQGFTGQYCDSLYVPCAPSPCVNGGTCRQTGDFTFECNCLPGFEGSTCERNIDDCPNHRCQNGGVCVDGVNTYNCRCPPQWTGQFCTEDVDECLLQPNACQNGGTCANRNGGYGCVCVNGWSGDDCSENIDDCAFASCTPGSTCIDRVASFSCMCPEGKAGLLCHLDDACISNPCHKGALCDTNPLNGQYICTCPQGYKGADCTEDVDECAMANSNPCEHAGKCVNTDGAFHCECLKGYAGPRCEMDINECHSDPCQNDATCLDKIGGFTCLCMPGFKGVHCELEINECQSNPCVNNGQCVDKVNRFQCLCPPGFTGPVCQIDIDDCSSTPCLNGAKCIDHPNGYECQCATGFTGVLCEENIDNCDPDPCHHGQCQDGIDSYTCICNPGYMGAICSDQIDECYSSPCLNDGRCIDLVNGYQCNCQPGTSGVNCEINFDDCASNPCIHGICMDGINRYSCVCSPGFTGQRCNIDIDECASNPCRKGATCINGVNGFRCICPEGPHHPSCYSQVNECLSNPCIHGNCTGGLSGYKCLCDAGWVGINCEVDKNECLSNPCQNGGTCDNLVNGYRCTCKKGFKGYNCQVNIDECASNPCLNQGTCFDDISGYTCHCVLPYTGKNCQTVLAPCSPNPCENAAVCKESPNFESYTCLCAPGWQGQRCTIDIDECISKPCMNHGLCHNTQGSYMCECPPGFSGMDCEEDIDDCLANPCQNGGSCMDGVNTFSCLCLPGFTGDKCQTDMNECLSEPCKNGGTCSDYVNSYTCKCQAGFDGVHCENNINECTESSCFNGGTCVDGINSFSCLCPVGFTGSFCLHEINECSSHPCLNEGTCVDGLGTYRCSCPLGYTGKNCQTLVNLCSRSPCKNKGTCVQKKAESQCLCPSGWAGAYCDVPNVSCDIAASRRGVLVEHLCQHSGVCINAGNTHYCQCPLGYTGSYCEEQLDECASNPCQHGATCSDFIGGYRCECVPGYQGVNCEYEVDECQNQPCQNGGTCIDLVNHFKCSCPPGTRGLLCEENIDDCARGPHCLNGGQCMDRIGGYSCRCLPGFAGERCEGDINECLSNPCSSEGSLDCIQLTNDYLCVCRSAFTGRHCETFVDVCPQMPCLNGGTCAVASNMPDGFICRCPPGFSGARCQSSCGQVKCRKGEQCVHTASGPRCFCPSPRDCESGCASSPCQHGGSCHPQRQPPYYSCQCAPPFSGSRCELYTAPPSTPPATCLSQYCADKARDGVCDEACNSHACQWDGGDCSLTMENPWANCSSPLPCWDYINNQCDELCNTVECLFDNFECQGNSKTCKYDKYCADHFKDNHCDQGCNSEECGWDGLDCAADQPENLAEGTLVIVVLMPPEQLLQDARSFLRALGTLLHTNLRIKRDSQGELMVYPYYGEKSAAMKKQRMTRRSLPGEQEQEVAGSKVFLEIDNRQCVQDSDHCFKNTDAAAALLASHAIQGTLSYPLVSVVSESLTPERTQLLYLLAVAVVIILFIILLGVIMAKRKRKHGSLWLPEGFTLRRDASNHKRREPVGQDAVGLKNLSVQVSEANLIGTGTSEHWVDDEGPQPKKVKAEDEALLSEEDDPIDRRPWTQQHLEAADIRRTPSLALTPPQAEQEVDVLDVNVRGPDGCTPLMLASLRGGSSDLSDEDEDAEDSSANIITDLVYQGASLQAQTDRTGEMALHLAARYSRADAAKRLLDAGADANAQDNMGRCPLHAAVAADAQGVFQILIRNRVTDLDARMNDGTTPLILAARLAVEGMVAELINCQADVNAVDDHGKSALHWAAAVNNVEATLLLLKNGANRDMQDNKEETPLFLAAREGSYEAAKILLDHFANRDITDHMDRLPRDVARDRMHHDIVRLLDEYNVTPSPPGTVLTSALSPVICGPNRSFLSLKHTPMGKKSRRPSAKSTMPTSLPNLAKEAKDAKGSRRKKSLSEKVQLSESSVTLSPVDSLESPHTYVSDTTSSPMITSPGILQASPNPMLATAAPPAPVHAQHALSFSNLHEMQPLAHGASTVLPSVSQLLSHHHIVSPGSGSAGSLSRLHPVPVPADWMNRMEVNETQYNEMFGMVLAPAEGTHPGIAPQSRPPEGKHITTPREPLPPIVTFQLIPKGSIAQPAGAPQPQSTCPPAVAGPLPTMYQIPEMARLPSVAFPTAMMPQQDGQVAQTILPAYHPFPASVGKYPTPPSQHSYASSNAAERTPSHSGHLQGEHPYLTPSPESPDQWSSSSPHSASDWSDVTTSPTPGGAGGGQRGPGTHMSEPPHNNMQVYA
Chain of Pro-neuregulin-1, membrane-bound isoform (Homo sapiens) (Q02297 whole entry, looked up, the tested form may be a part, canonical isoform): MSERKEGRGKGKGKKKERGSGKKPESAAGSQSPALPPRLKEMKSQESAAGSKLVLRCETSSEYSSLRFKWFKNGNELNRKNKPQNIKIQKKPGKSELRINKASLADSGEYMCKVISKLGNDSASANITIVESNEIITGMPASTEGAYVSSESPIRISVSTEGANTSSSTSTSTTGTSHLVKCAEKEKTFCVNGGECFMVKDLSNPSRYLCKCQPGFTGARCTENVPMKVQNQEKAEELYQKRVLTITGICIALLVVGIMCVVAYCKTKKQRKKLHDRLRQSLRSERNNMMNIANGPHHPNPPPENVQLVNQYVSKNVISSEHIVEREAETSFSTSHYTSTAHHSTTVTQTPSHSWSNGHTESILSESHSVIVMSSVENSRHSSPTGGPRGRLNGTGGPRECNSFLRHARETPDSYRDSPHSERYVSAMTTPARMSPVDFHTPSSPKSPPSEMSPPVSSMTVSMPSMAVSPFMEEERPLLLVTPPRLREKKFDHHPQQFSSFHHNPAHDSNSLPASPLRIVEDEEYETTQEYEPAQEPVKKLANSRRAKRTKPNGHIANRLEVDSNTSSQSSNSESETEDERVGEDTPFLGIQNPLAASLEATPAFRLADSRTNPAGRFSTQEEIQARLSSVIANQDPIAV

SMILES	composite z-score [1]	composite z-score [2]	composite z-score [3]	composite z-score [4]	composite z-score [5]	composite z-score [6]	composite z-score [7]	z-score [8]	composite z-score [9]	composite z-score [10]
CO[C@@H]1COC(=O)[C@@H](C)NC(=O)CC=C[C@@H](C)[C@H](NS(=O)(=O)c2ccc(C)cc2)COC(=O)[C@H](C)NC(=O)CC=C[C@H]1C	-0.505	0.441	-0.119	0.189	-0.167	-0.523	0.388	0.0404 (inactive)	-0.0334	0.168
CO[C@@H]1COC(=O)CC=C[C@H](C)[C@H](OC)COC(=O)[C@H](C)NC(=O)CC=C[C@H]1C	-0.729	1.42	-0.132	-0.267	-0.316	-0.63	0.347	-0.175 (inactive)	0.0458	-0.0491
CCOC(=O)NN=C1C[C@@H](O)[C@@H](O)[C@@H]2[C@@H]3C(=O)N(Cc4ccccc4)C(=O)[C@@H]3CC[C@H]12	-0.276	0.695	-0.124	0.164	0.287	-0.0283	-0.699	1.08 (inactive)	0.0387	-0.223
CCOC(=O)[C@H](CC(C)C)NC(=O)CCC1CC(OC(=O)NCCc2ccc(F)cc2)CC2(CCCC(COC(=O)NCCc3ccc(Cl)cc3)O2)O1 (stereo not given in full)	-0.543	1	-0.0267	0.491	0.74	0.0742	1.06	1.57 (inactive)	0.197	0.208
CCO[C@H](c1cc(OC)cc([N+](=O)[O-])c1OC)[C@H](C)C=CCC(=O)OC	-0.413	0.13	-0.22	-0.0567	-0.3	-0.264	-0.997	0.157 (inactive)	-0.185	-0.479
C[C@H](ON=C1[C@H]2CCn3c(=O)n(-c4ccccc4)c(=O)n3[C@H]2[C@H](O)[C@@H]2O[C@H]12)c1cn([C@H](CO)Cc2ccccc2)nn1	-0.317	0.386	-0.0189	0.347	0.862	-0.0139	0.764	0.68 (inactive)	0.138	1.13
COC(=O)[C@H](C)NC(=O)CCC1CC(OC(=O)NCc2ccc3c(c2)OCO3)CC2(CCCC(COC(=O)NCc3cccc(C(F)(F)F)c3)O2)O1 (stereo not given in full)	-0.0199	0.325	-0.1	0.688	0.679	0.151	0.795	-0.15 (inactive)	0.307	1.19
CCC(=O)[C@@]1(O)C(=O)N2C(=C3C(=O)OCC[C@@H]31)N(Cc1ccccc1)C(C)=C(C(=O)OC)[C@H]2c1ccccc1	-0.268	0.364	-0.167	0.342	0.355	-0.13	0.0811	0.105 (inactive)	0.179	0.176
O=C1[C@H]2[C@H]3[C@H](O)[C@H](O)CC(=NOC[C@@H](O)COCc4ccco4)[C@H]3CC[C@H]2C(=O)N1Cc1ccccc1	-0.414	1.33	-0.21	0.17	-0.224	-0.346	0.299	0.272 (inactive)	-0.222	-0.132
COc1ccc(COC(=O)NN=C2C[C@@H](O)[C@@H](O)[C@@H]3[C@@H]4C(=O)N(c5ccc(F)cc5F)C(=O)[C@@H]4CC[C@H]23)cc1	1.64	-0.398	-0.128	-0.088	-0.412	0.461	0.179	0.398 (inactive)	1.28	-0.0645
COCOc1ccc(Br)cc1C(=O)[C@@H]1O[C@H]1c1cccc(OC)c1	-0.305	-0.0196	-0.122	0.204	0.333	-0.268	0.287	-0.0714 (inactive)	-0.0156	-0.202
C#CCCCON=C1C[C@@H](O)[C@@H](O)[C@@H]2[C@@H]3C(=O)N(Cc4ccccc4)C(=O)[C@@H]3CC[C@@H]12	-0.19	0.421	-0.0887	0.0443	0.181	0.0645	-0.816	-0.211 (inactive)	0.53	0.0176
C=CC[C@@H]1C=C[C@H](ON=C(C)CCC(=O)OC[C@H]2O[C@H](c3ccccc3)C=C[C@@H]2Oc2ccc(OC)cc2)[C@@H](CO)O1	-0.409	-0.324	-0.163	0.13	-1.06	0.372	0.215	0.403 (inactive)	-0.303	-0.147
